Data from PubChem BioAssay AID1220 (Sanford-Burnham Center for Chemical Genomics, 2008).
Hit rate of the full screen: of about 190,000 compounds, about 1,300 (0.68%) were called active. Cut-off read from the data, not from the text of the source: active = inhibition above about 50%; inactive = the rest. Many of the other results were omitted from the sample, so actives are more common in it than they were.

Each compound was assayed against Mannose-6-phosphate isomerase (Homo sapiens) (UniProt P34949) (assay: MPI inhibition at elevated mannose 6-phosphate – biochemical, fluorescence intensity, high mannose 6-phosphate, primary screen (AID 1220)). Details: recombinant PMI enzyme, coupled fluorescence intensity; at 20 µM; stronger effect = higher value.
Mannose-6-phosphate isomerase (Homo sapiens), sequence (P34949 whole entry, looked up): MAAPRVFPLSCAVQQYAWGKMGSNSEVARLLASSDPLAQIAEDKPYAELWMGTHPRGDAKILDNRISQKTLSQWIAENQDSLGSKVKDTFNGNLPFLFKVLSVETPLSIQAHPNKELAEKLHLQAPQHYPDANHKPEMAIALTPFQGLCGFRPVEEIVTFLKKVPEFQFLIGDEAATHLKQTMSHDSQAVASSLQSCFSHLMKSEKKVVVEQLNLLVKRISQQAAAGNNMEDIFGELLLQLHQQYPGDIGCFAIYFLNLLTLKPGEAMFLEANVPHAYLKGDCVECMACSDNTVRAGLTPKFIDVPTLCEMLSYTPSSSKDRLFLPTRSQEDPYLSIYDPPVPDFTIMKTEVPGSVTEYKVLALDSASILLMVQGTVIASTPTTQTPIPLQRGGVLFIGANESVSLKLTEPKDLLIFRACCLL
With COc1ccc(-n2c(Cn3c(=O)sc4ccccc43)nnc2SCC(=O)N2CCCC2)cc1 the inhibition was -4.6% (inactive).
In the case of CC(=O)c1ccc(NC2OC(C)C(O)C(O)C2O)cc1 (centres undefined), the inhibition is reported as 20.1% (inactive).
In the case of O=C(NC1CCCC1)C(c1cc2c(cc1[N+](=O)[O-])OCO2)N1CCCC1 (centres undefined), the inhibition is reported as 23.9% (inactive).
In the case of O=c1cc(CCl)nc2sc3ccccc3n12, the inhibition is reported as -13.1% (inactive).
With O=C(NC(=S)Nc1cc(C(F)(F)F)ccc1N1CCOCC1)c1sc2ccccc2c1Cl the inhibition was 2.7% (inactive).
For Cc1ccc(NC(=O)CN2C(=O)NC(C)(CCc3ccccc3)C2=O)cc1 (centres undefined), the inhibition was 26.7% (inactive).
For COc1ccc(C2=Nc3cccc4cccc(c34)N2)cc1, the inhibition was 53.1% (active).
CCOC(=O)c1c(-c2ccc(C)o2)csc1NC(=O)CN1CCCCC1 was tested, and the inhibition was 20.2% (inactive).
With CCCCCOC(=O)CSc1nc2c(c(=O)[nH]c(=O)n2C)n1CCc1ccccc1 the inhibition was 107% (active).
For O=C1/C(=C/c2ccco2)SC(=S)N1C1CCS(=O)(=O)C1 (centres undefined), the inhibition was 54.7% (active).
With CC(/C=N/NC(=O)c1cc(-c2ccccc2)nc2ccccc12)=C\c1ccco1 the inhibition was 63.2% (active).
Oc1c(Cl)cc(Cl)cc1C=Nc1ccc2c(c1)OCCO2 was tested, and the inhibition was 25% (inactive).
O=C(CSc1ccc(C(F)(F)F)cc1[N+](=O)[O-])Nc1ccc2ccccc2c1 was tested, and the inhibition was 10.8% (inactive).
Cc1ccc(NC(=O)Nc2cccn(Cc3c(F)cccc3Cl)c2=O)cc1 was tested, and the inhibition was 55.7% (active).
For CC1CCN(CCNC(=O)CN(C)S(=O)(=O)c2cccc3nsnc23)CC1, the inhibition was 0.3% (inactive).
For CCOC(=O)/C(C#N)=C\c1ccc(OC)c(OC)c1, the inhibition was -3.6% (inactive).
Cc1sc2cc3c(c(C(=O)c4ccccc4)[n+]2c1C)-c1cccc2cccc-3c12 was tested, and the inhibition was -1.5% (inactive).
In the case of COC(=O)c1ccc2c(c1)NC1=C(C(=O)CC(C)(C)C1)C(c1ccncc1)N2 (centres undefined), the inhibition is reported as 61.3% (active).
For CCC(O)(C#CCN1CCCCC1)CC, the inhibition was -6.1% (inactive).
For COc1ccc(Cn2cc(C(=O)c3ccccc3)c(=O)c3cc(OC)ccc32)cc1, the inhibition was 15.1% (inactive).
In the case of OCc1nc2ccccc2n1CCCOc1ccccc1, the inhibition is reported as -6.4% (inactive).
With CC(C)NC(=O)COc1ccccc1C#N the inhibition was -4.6% (inactive).
For Cc1cc(C(=O)Nc2ccccc2C#N)n(-c2ccccc2)n1, the inhibition was 1.2% (inactive).
In the case of CCOC(=O)C1=C(C)Nc2ncnn2C1c1ccccc1F (centres undefined), the inhibition is reported as -19.1% (inactive).
In the case of COC(=O)/C=C1/N/C(=N\c2nc(C)cc(C)n2)N(c2ccccc2)C1=O, the inhibition is reported as 13.3% (inactive).
Cc1c(Br)c([N+](=O)[O-])nn1CC(=O)NCCc1c[nH]c2ccccc12 was tested, and the inhibition was 6.1% (inactive).
COc1ccccc1NC(=O)CC1S/C(=N/N=C2\CCCc3ccccc32)NC1=O (centres undefined) was tested, and the inhibition was 6.9% (inactive).
COc1ccc(NC(=O)CCC(=O)OCc2ccc(C(=O)Oc3ccc(Cl)cc3)cc2)cc1 was tested, and the inhibition was -5.2% (inactive).
With Oc1ccc(/C=N/NC(=S)Nc2cccnc2)c(O)c1 the inhibition was -11.9% (inactive).
In the case of COc1ccc(N2CC(NC(=O)NC(C)(C)C)CC2=O)cc1 (centres undefined), the inhibition is reported as 53.9% (active).
For CCOc1ccc(C(C)NC(=S)NC2CCCCC2)cc1OCC (centres undefined), the inhibition was 6% (inactive).
For COC(=O)c1ccc(OC(=O)c2ccco2)cc1, the inhibition was -6.2% (inactive).
C(=Nc1ccc(Nc2ccccc2)cc1)c1ccc2ccccc2c1 was tested, and the inhibition was -17.3% (inactive).
In the case of Cc1ccc(/C=N/NC(=O)c2nnn(-c3nonc3N)c2CSc2ccc(Cl)cc2)cc1, the inhibition is reported as -7% (inactive).
In the case of Oc1ccc2ccccc2c1/C=N/Nc1ccccc1, the inhibition is reported as -35.6% (inactive).
With Cc1cc(C)nc(N/N=C/c2ccc(N3CCOCC3)cc2)n1 the inhibition was 4.7% (inactive).
CCC(=O)Nc1cccc(NC(=O)COc2ccc(OC)cc2)c1 was tested, and the inhibition was 6.7% (inactive).
In the case of CC(=O)N1CCC(=NNS(=O)(=O)c2ccc(C)c([N+](=O)[O-])c2)CC1, the inhibition is reported as -31.5% (inactive).
COc1ccc(NC(=O)Cn2cc(S(=O)(=O)Cc3ccccc3)c3ccccc32)c(OC)c1 was tested, and the inhibition was 16.9% (inactive).
With CC1CCC(C(C)C)C(OC(=O)COC(=O)c2cc(O)ccc2N)C1 (centres undefined) the inhibition was 59.5% (active).
In the case of O=C(/C=C\c1ccccc1)Oc1cccc2cccnc12, the inhibition is reported as 51.9% (active).
In the case of CCNc1nc(NCC)nc(C(=O)NN)n1, the inhibition is reported as -16.1% (inactive).
In the case of COc1ccc(CN2CCN(S(=O)(=O)c3ccc(NC(C)=O)cc3)CC2)cc1OC, the inhibition is reported as -2.1% (inactive).
With Cc1ccn2c(-c3csc(NCc4ccco4)n3)c(C)nc2c1 the inhibition was 48.7% (inactive).
In the case of CC1=CC(C)(C)Nc2ccc(OC(=O)c3cccnc3)cc21, the inhibition is reported as 16% (inactive).
In the case of CCC(=O)Nc1cc2c(C)cc(=O)oc2cc1C, the inhibition is reported as -14.2% (inactive).
In the case of CCn1c(Cc2ccccc2)nnc1SCC(=O)NC(C)(C)C, the inhibition is reported as 52.9% (active).
O=C(/C=C/c1ccoc1)c1ccccc1O was tested, and the inhibition was 17.9% (inactive).
In the case of COc1cc2c(cc1NCc1ccc3c(c1)OCO3)oc1ccccc12, the inhibition is reported as 32.3% (inactive).
C[C@]12CC[C@@H]3c4ccc(O)cc4CC[C@H]3[C@@H]1CC[C@@H]2O was tested, and the inhibition was -6.7% (inactive).
CCOC(=O)c1nn(-c2ccc(F)cc2)c(=O)c2c(N)scc12 was tested, and the inhibition was 62.3% (active).
Cc1ccc2cccc(OCC(=O)Nc3ccc4c(c3)OCO4)c2n1 was tested, and the inhibition was 15.2% (inactive).
With Clc1cccc(-c2ccc(C=Nc3ccc(N4CCOCC4)cc3)o2)c1 the inhibition was 33.8% (inactive).
Cc1ccc(-c2cn3c(n2)SCC3)cc1 was tested, and the inhibition was 1% (inactive).
With CCOc1ccc(CN2CCN(S(=O)(=O)c3ccc(NC(C)=O)cc3)CC2)cc1OC the inhibition was -3.6% (inactive).
For COCCN(CCOC)Cc1c(O)ccc2c3c(c(=O)oc12)CCC3, the inhibition was 50.9% (active).
For C=CCOc1c(Br)cc(CNc2ccc(NC(=O)C(C)C)cc2)cc1OCC, the inhibition was 22.7% (inactive).
For COc1ccc(N2C(=O)CC(Sc3nc4c(cc3C#N)CCC4)C2=O)cc1 (centres undefined), the inhibition was 57.1% (active).
With CCOC(=O)N1CCN(C(=O)CSc2ccc3nnc(-c4ccncc4)n3n2)CC1 the inhibition was 8.4% (inactive).
With COc1cc(/C=C(\C#N)C(=O)Nc2ccc3ccccc3c2)c([N+](=O)[O-])cc1OC the inhibition was 67% (active).
c1ccc2c(Nc3ccc4c(c3)OCCO4)c3c(nc2c1)CCC3 was tested, and the inhibition was 12.8% (inactive).
COc1ccc2nc(NC(=O)c3ccc(-c4cccc([N+](=O)[O-])c4)o3)sc2c1 was tested, and the inhibition was -5.7% (inactive).
Cc1cc(=O)n2ccsc2n1 was tested, and the inhibition was -2.4% (inactive).
With CCOc1cc(NC(=O)c2cccs2)c(OCC)cc1NC(=O)CCC(=O)NCCN1CCOCC1 the inhibition was 10.6% (inactive).
With CCN1CCN(CC(=O)NC2CCCC2)C(=O)C1=O the inhibition was 5.9% (inactive).
CCc1ccc(S(=O)(=O)Nc2cc(SCC(=O)O)c(O)c3ccccc23)cc1 was tested, and the inhibition was 7.4% (inactive).
CC(C)C(NC(=O)c1ccccc1Cl)C(=O)OCc1nc2scc(-c3ccccc3Cl)c2c(=O)[nH]1 (centres undefined) was tested, and the inhibition was -15.4% (inactive).
For O=C(CO/N=C/c1ccc(OC(F)F)cc1)NC1CCCC1, the inhibition was 0.6% (inactive).
Cc1cc(Cl)ccc1Oc1ccc(C(N)=O)cc1[N+](=O)[O-] was tested, and the inhibition was 5.8% (inactive).
For Clc1ccc(-c2nnc3n2CCCCS3)cc1, the inhibition was -8.4% (inactive).
With O=C(CCCC(=O)N1CCc2ccccc21)N1CCc2ccccc21 the inhibition was -6.6% (inactive).
COC(=O)c1ccc(CSCC(=O)Nc2ccccc2)cc1 was tested, and the inhibition was 6.4% (inactive).
With O=C(Oc1cccc2cccnc12)c1cccc(-n2cnnn2)c1 the inhibition was 27.9% (inactive).
COc1ccc(CNCC(O)(c2ccc(Cl)cc2)c2ccc(Cl)cc2)cc1OC was tested, and the inhibition was 55.1% (active).
For Oc1ccc2ccccc2c1CN1CCN(c2ccccc2)CC1, the inhibition was -35.5% (inactive).
For CC(C)OCc1c(C(=O)OC/C(O)=C(\C#N)c2nc3ccccc3[nH]2)oc2ccccc12, the inhibition was 28.4% (inactive).
CCC(=O)Nc1ccc(NC(=S)NC(=O)Cc2ccccc2)cc1 was tested, and the inhibition was 6% (inactive).
With CCn1c(=O)c(C(=O)CN2CCN(S(=O)(=O)c3ccccc3)CC2)c(N)n(Cc2ccccc2)c1=O the inhibition was 0.5% (inactive).
With Oc1[nH]c2ccccc2c1C=Nc1ccc2c(c1)OCO2 the inhibition was 8.6% (inactive).
With COCCCNc1ncnc2c1[nH]c1ccccc12 the inhibition was 16.1% (inactive).
For COCc1cc(CN2CCN(C)CC2)c(O)c2ncccc12, the inhibition was 37.9% (inactive).
In the case of O=C(c1ccccc1)c1cc2ccccc2o1, the inhibition is reported as -9.2% (inactive).
For CCOC(=O)/C(=C/c1ccc(OC(=O)c2ccccc2)cc1)C(C)=O, the inhibition was 4.7% (inactive).
For O=C(O)c1cc(Cl)c(Cl)cc1C(=O)Nc1cccc2ncccc12, the inhibition was 54.8% (active).
For C#Cc1ccc([C@@H]2C=C(C(=O)O)O[C@H](OCc3ccc(CO)cc3)C2)cc1, the inhibition was 0.7% (inactive).
For COc1ccc(CCN2C(=O)C3C4C=CC(C4)C3C2=O)cc1OC (centres undefined), the inhibition was 14% (inactive).
In the case of COc1ccc(NC(=O)c2ccc(NC(=O)C(C)C)cc2)c([N+](=O)[O-])c1, the inhibition is reported as 1.6% (inactive).
Cc1cccc(-n2[nH]c3c4c(ccc3c2=O)C(=O)c2ccccc2C4=O)c1 was tested, and the inhibition was 26.4% (inactive).
For CCCC(=O)Nc1nc(C)c(-c2csc(Nc3ccc(Cl)cc3)n2)s1, the inhibition was 38.4% (inactive).
Nc1nn2c(-c3ccccc3)cc(=O)[nH]c2c1N=Nc1ccc(O)cc1 was tested, and the inhibition was 55.4% (active).
For CCOc1ccc2[nH]c(=S)[nH]c2c1, the inhibition was 20.7% (inactive).
With CCCS(=O)(=O)C(=C(Nc1ccccc1)Nc1ccccc1)S(=O)(=O)CCC the inhibition was -4.7% (inactive).
In the case of Cc1ccc(NC(=O)CCNC(=O)c2ccco2)cc1F, the inhibition is reported as -1.2% (inactive).
For O=C(Nc1ccc(NC(=O)C2CCCN2C(=O)OCc2ccccc2)cc1)c1ccco1 (centres undefined), the inhibition was -8.3% (inactive).
In the case of O=C(c1ccccc1)N1CCOC12CCN(c1ncc(C(F)(F)F)cc1Cl)CC2, the inhibition is reported as 2.1% (inactive).
With COc1ccc(CNn2c(-c3cccs3)nc3ccccc3c2=O)cc1OC the inhibition was 8% (inactive).
CN1CCN(/C=C2\SC(=S)NC2=O)CC1 was tested, and the inhibition was -4.7% (inactive).
With C=C(C)C1Cc2c(C)nn(-c3ccccn3)c2C1 (centres undefined) the inhibition was -10.9% (inactive).
For Cc1csc(/C(C#N)=N/O)n1, the inhibition was 8.3% (inactive).
